Assay results taken from article PMC5540273 (PLoS ONE, 2017).

Columns and labels:
Conditions in all cases: concentration: 1 μM, replicates: in singlicate; n = 1
TESK1 = test system: TESK1
TGFBR1 = test system: TGFBR1
TGFBR2 = test system: TGFBR2
TIE1 = test system: TIE1
TIE2 = test system: T1, TIE2
T1 construct: gene TEK

TLK1 = test system: TLK1
TLK2 = test system: TLK2
TNIK = test system: TNIK
TNK1 = test system: TNK1
TNK2 = test system: TNK2
TNNI3K = test system: TNNI3K
TRKA = test system: T2, TRKA
T2 construct: gene NTRK1

TRKB = test system: TRKB
TRKC = test system: T3, TRKC
T3 construct: gene NTRK3

TRPM6 = test system: TRPM6
TSSK1B = test system: TSSK1B
TSSK3 = test system: TSSK3
TTK = test system: TTK
TXK = test system: TXK
[1] = test system: TYK2(JH1domain-catalytic)
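Further: KINOMEscan kinase panel screen.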

## O=c1[nH]cc(-c2ccc(N3CCOCC3)cc2)c2sc(-c3cn[nH]c3)cc12 [GSK2276055]
TESK1
  %Inh: 55%
TGFBR1
  %Inh: 0%
TGFBR2
  %Inh: 0%
TIE1
  %Inh: 0%
TIE2
  %Inh: 0%
TLK1
  %Inh: 25%
TLK2
  %Inh: 19%
TNIK
  %Inh: 10%
TNK1
  %Inh: 0%
TNK2
  %Inh: 0%
TNNI3K
  %Inh: 0%
TRKA
  %Inh: 0%
TRKB
  %Inh: 0%
TRKC
  %Inh: 0%
TRPM6
  %Inh: 0%
TSSK1B
  %Inh: 18%
TSSK3
  %Inh: 13%
TTK
  %Inh: 22%
TXK
  %Inh: 76%
[1]
  %Inh: 23%

## Cc1cccc(NC(=O)Nc2ccc(Oc3ncnc4ccn(C)c34)cc2)c1
TESK1
  %Inh: 0%
TGFBR1
  %Inh: 0%
TGFBR2
  %Inh: 0%
TIE1
  %Inh: 59%
TIE2
  %Inh: 2%
TLK1
  %Inh: 0%
TLK2
  %Inh: 0%
TNIK
  %Inh: 8%
TNK1
  %Inh: 0%
TNK2
  %Inh: 5%
TNNI3K
  %Inh: 0%
TRKA
  %Inh: 20%
TRKB
  %Inh: 35%
TRKC
  %Inh: 57%
TRPM6
  %Inh: 0%
TSSK1B
  %Inh: 19%
TSSK3
  %Inh: 0%
TTK
  %Inh: 0%
TXK
  %Inh: 0%
[1]
  %Inh: 0%

## CN1CCN(Cc2cccc(-c3ccc4c(Nc5ccc(Oc6ccccc6)cc5)ccnc4c3)c2)CC1 [GW578342]
TESK1
  %Inh: 2%
TGFBR1
  %Inh: 0%
TGFBR2
  %Inh: 0%
TIE1
  %Inh: 10%
TIE2
  %Inh: 0%
TLK1
  %Inh: 78%
TLK2
  %Inh: 0%
TNIK
  %Inh: 98.8%
TNK1
  %Inh: 70%
TNK2
  %Inh: 7%
TNNI3K
  %Inh: 6%
TRKA
  %Inh: 43%
TRKB
  %Inh: 0%
TRKC
  %Inh: 19%
TRPM6
  %Inh: 39%
TSSK1B
  %Inh: 0%
TSSK3
  %Inh: 6%
TTK
  %Inh: 0%
TXK
  %Inh: 5%
[1]
  %Inh: 8%

## COc1ccc(CNC(=O)NC2CCN(c3ccnc(Nc4ccc(F)cc4)n3)CC2)cc1 [GSK1379788]
TESK1
  %Inh: 2%
TGFBR1
  %Inh: 18%
TGFBR2
  %Inh: 0%
TIE1
  %Inh: 0%
TIE2
  %Inh: 0%
TLK1
  %Inh: 0%
TLK2
  %Inh: 0%
TNIK
  %Inh: 0%
TNK1
  %Inh: 9%
TNK2
  %Inh: 2%
TNNI3K
  %Inh: 0%
TRKA
  %Inh: 0%
TRKB
  %Inh: 0%
TRKC
  %Inh: 6%
TRPM6
  %Inh: 0%
TSSK1B
  %Inh: 1%
TSSK3
  %Inh: 18%
TTK
  %Inh: 0%
TXK
  %Inh: 3%
[1]
  %Inh: 21%

## O=C(Nc1cccc(-c2nn3ccccc3c2-c2ccnc(Nc3cccc(F)c3)n2)c1)c1c(F)ccc(F)c1Cl [GSK357952]
TESK1
  %Inh: 0%
TGFBR1
  %Inh: 2%
TGFBR2
  %Inh: 19%
TIE1
  %Inh: 48%
TIE2
  %Inh: 22%
TLK1
  %Inh: 0%
TLK2
  %Inh: 0%
TNIK
  %Inh: 0%
TNK1
  %Inh: 91.6%
TNK2
  %Inh: 21%
TNNI3K
  %Inh: 0%
TRKA
  %Inh: 11%
TRKB
  %Inh: 0%
TRKC
  %Inh: 0%
TRPM6
  %Inh: 32%
TSSK1B
  %Inh: 0%
TSSK3
  %Inh: 6%
TTK
  %Inh: 28%
TXK
  %Inh: 67%
[1]
  %Inh: 11%

## Nc1n[nH]c2cnc(-c3ccccc3)cc12 [SB-642124]
TESK1
  %Inh: 22%
TGFBR1
  %Inh: 27%
TGFBR2
  %Inh: 58%
TIE1
  %Inh: 100%
TIE2
  %Inh: 0%
TLK1
  %Inh: 25%
TLK2
  %Inh: 0%
TNIK
  %Inh: 39%
TNK1
  %Inh: 0%
TNK2
  %Inh: 38%
TNNI3K
  %Inh: 0%
TRKA
  %Inh: 0%
TRKB
  %Inh: 28%
TRKC
  %Inh: 20%
TRPM6
  %Inh: 9%
TSSK1B
  %Inh: 30%
TSSK3
  %Inh: 12%
TTK
  %Inh: 0%
TXK
  %Inh: 3%
[1]
  %Inh: 79%

## CN(c1ccc(NC(=O)Nc2cc(C(F)(F)F)ccc2F)cc1)c1ccnc(Nc2ccc(S(N)(=O)=O)cc2)n1 [GW809893]
TESK1
  %Inh: 75%
TGFBR1
  %Inh: 0%
TGFBR2
  %Inh: 6%
TIE1
  %Inh: 94.3%
TIE2
  %Inh: 99.6%
TLK1
  %Inh: 0%
TLK2
  %Inh: 0%
TNIK
  %Inh: 81%
TNK1
  %Inh: 54%
TNK2
  %Inh: 0%
TNNI3K
  %Inh: 93.3%
TRKA
  %Inh: 100%
TRKB
  %Inh: 97.6%
TRKC
  %Inh: 98.7%
TRPM6
  %Inh: 31%
TSSK1B
  %Inh: 5%
TSSK3
  %Inh: 9%
TTK
  %Inh: 22%
TXK
  %Inh: 26%
[1]
  %Inh: 44%

## Cc1cccc(Nc2nc(N[C@H]3CCNC3)ncc2C(N)=O)c1.Cl [GSK2197149]
TESK1
  %Inh: 23%
TGFBR1
  %Inh: 0%
TGFBR2
  %Inh: 0%
TIE1
  %Inh: 0%
TIE2
  %Inh: 0%
TLK1
  %Inh: 20%
TLK2
  %Inh: 0%
TNIK
  %Inh: 78%
TNK1
  %Inh: 47%
TNK2
  %Inh: 6%
TNNI3K
  %Inh: 0%
TRKA
  %Inh: 93.3%
TRKB
  %Inh: 0%
TRKC
  %Inh: 18%
TRPM6
  %Inh: 34%
TSSK1B
  %Inh: 13%
TSSK3
  %Inh: 29%
TTK
  %Inh: 29%
TXK
  %Inh: 15%
[1]
  %Inh: 46%
